Values joined by “and” are separate entries in the source; they are usually repeats but may differ in a detail not shown here. Identical values can stand only once. Inconclusive results are not listed. A call without a number means that no potency is given here. Active and inactive are the calls of the source. Unless noted, the call rests on the fitted dose curve.
Columns and labels:
[1] = Nuclear factor erythroid 2-related factor 2/antioxidant responsive element (Nrf2/ARE) small molecule agonists: qHTS cell viability counter screen in human keratinocytes (AID 1919968; active means well fitted curve in the direction sought with a large enough effect in the repeat runs; an effect the other way counts as inactive or inconclusive; further: nearly all actives have a fitted effect of over 55% in size)
Procedure, shortened: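 Cells of the KeratinoSens line were plated at 1,500 per well and left for 5 h before compound transfer from DMSO stocks. After a 23 h incubation (37 C, 5% CO2), CellTiter-Fluor was added. Signal was taken as fluorescence intensity 1 h later.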

[2] = Nuclear factor erythroid 2-related factor 2/antioxidant responsive element (Nrf2/ARE) small molecule agonists: luciferase reporter gene qHTS assay in human keratinocytes (AID 1919969); further: nearly all actives have a fitted effect of over 35% in size; further: potency means the concentration at half of the fitted maximal effect
[3] = target: Gonadotropin-releasing hormone receptor (Homo sapiens) (UniProt P30968); assay: Human gonadotropin-releasing hormone receptor (GnRHR) small molecule agonists, calcium flux assay in GnRHR-HEK293 cells (AID 1920063); further: nearly all actives have a fitted effect of over 35% in size
Procedure, shortened: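 Compounds dissolved in DMSO are pin-transferred onto dye-loaded GnRHR-HEK293 cells, which were seeded 18 h before at 37 C/5% CO2. Calcium signal is read as fluorescence intensity at 1 s intervals for 3 min.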

[4] = target: KiSS-1 receptor (Homo sapiens) (UniProt Q969F8); assay: Human kisspeptin (KISS1R) small molecule agonists, calcium flux assay in KISS1R-HEK293 cells (AID 1920064; active means well fitted curve in the direction sought with a large enough effect in the repeat runs; an effect the other way counts as inactive or inconclusive)
Procedure, shortened: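 Cell line: HEK293, stable human KISS1R. Dye loading 1 h at 37 C after 18 h culture. Read: kinetic fluorescence, 480/540 nm, 3 min at 1 s intervals.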

[5] = G protein-coupled receptor (GPCR) small molecule agonists, calcium flux assay: HEK293 wild type cell line counter screen (AID 1920065)
Procedure, shortened: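 Tox21 10K compounds, 15 concentrations each in triplicate, pin-transferred in DMSO onto dye-loaded cells; kinetic read at 480/540 nm for 3 min, 1 s intervals.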

[6] = p53 small molecule agonists, cell-based qHTS assay with human liver microsomes (AID 1963577)
Procedure, shortened: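 p53RE-bla cells, 4,000/well, compound added after 5 h, with human liver microsomes 0.5 mg/mL and NADPH 0.5 mg/mL final; 16 h at 37 C, then LiveBLAzer 2 h RT, fluorescence.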

[7] = p53 small molecule agonists, cell-based qHTS assay with rat liver microsomes: qHTS cell viability counter screen (AID 1963580); further: nearly all actives have a fitted effect of over 45% in size
Procedure, shortened: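 Counter screen for cytotoxicity under metabolic activation: rat liver microsomes and NADPH, 0.5 mg/mL final each, added with compounds to p53RE-bla HCT-116 cells; 16 h at 37 C, then ATP luminescence read.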

[8] = p53 small molecule agonists, cell-based qHTS assay: qHTS cell viability counter screen (AID 1963581); further: nearly all actives have a fitted effect of over 45% in size
Procedure, shortened: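 ATP content measured by luminescence in HCT-116 p53RE-bla cells treated 16 h at 37 C, same wells as the reporter screen.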

[9] = p53 small molecule agonists, cell-based qHTS assay (AID 1963582; active means well fitted activation curve with a large enough effect in the signal ratio in the repeat runs, not every such curve was filed as active; the % refers to the signal ratio)
Procedure, shortened: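 16 h compound exposure (37 C) of p53 response element–bla cells, preceded by 5 h recovery at 37 C/5% CO2; read-out via LiveBLAzer B/G FRET substrate, 2 h RT, fluorescence intensity.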

[10] = target: 5-hydroxytryptamine receptor 2A (Homo sapiens) (UniProt P28223); assay: 5-hydroxytryptamine receptor 2A (HTR2A) small molecule antagonists, cell-based qHTS assay (AID 1963586); further: nearly all actives have a fitted effect of over 45% in size
Procedure, shortened: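 CHO cells stably expressing human HTR2A were plated for 18 h at 37 C, then loaded with calcium dye for 1 h. Compounds were preincubated 5 min at room temperature before DOI (4 nM solution) was added. Kinetic fluorescence was read for 3 min.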

[11] = target: 5-hydroxytryptamine receptor 2A (Homo sapiens) (UniProt P28223); assay: 5-hydroxytryptamine receptor 2A (HTR2A) small molecule agonists, cell-based qHTS assay (AID 1963587); further: nearly all actives have a fitted effect of over 30% in size
Procedure, shortened: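 HTR2A-CHO cells, plated 18 h at 37 C/5% CO2, dye-loaded 1 h at 37 C; compounds in DMSO added by pin tool (agonist mode). Intracellular calcium flux read as kinetic fluorescence on FDSS over 2 min at 1 s intervals.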

[12] = target: Muscarinic acetylcholine receptor M1 (Homo sapiens) (UniProt P11229); assay: Cholinergic receptor muscarinic 1 (CHRM1) small molecule antagonists, cell-based qHTS assay (AID 1963588); further: nearly all actives have a fitted effect of over 40% in size
Procedure, shortened: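 Compounds were tested at 15 concentrations in three independent runs. Dye-loaded CHRM1-CHO cells were exposed 5 min at room temperature before stimulation by acetylcholine added at 50nM. Intracellular calcium was read kinetically on FDSS for 3 min.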

[13] = target: Muscarinic acetylcholine receptor M1 (Homo sapiens) (UniProt P11229); assay: Cholinergic receptor muscarinic 1 (CHRM1) small molecule agonists, cell-based qHTS assay (AID 1963589); further: nearly all actives have a fitted effect of over 35% in size
Procedure, shortened: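 Homogeneous fluorescence calcium flux, agonist mode. Human M1-expressing CHO cells; compound dosed at 15 concentrations, three independent runs; signal sampled every 1 sec.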

[14] = cAMP Responsive Elements (CRE) small molecule agonists, cell-based qHTS assay (AID 1963590)
Procedure, shortened: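 HEK 293T cells stably bearing CRE-bla were plated at 2,000 cells per well and rested 18 h. Compounds, positive controls or DMSO were added for 3 h at 37 C. LiveBLAzer B/G substrate was then loaded for 2 h at room temperature.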

[15] = cAMP Responsive Elements (CRE) small molecule antagonists, cell-based qHTS assay (AID 1963591; active means well fitted inhibition curve with a large enough effect in the signal ratio in the repeat runs, not every such curve was filed as active; the % refers to the signal ratio)
Procedure, shortened: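 First, CRE-bla HEK293T cells settled 18 h at 37 C. Next, compound and 0.25 uM final NKH477 were applied for 3 h. Last, LiveBLAzer B/G substrate was loaded for 2 h at room temperature.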

[16] = target: Beta-2 adrenergic receptor (Homo sapiens) (UniProt P07550); assay: Adrenergic beta2 receptor (ADRB2) small molecule antagonists, cell-based qHTS assay (AID 1963592); further: series mostly up to about 92 µM; nearly all actives have a fitted effect of over 50% in size
Procedure, shortened: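 Assay format: CHO-ADRB2 cells, 18-20hr seeding at 37C/5% CO2, then compound plus 1nM isoproterenol agonist mix for 0.5hr RT. Homogeneous time-resolved fluorescence cAMP detection after 1hr, expressed as 665/615 nm ratio.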

[17] = target: Beta-2 adrenergic receptor (Homo sapiens) (UniProt P07550); assay: Adrenergic beta2 receptor (ADRB2) small molecule agonists, cell-based qHTS assay (AID 1963593);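 further: CHO cells stably overexpressing human ADRB2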
Procedure, shortened: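 CHO cells stably over-expressing ADRB2 were plated overnight at 37C, then dosed with compounds plus a stimulation mix containing 100uM IBMX and 25uM Ro-20-1724 for 0.5hr at room temperature. cAMP was measured by HTRF competition, 1hr.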

[18] = target: D(2) dopamine receptor (Homo sapiens) (UniProt P14416); assay: Dopamine D2 receptor (DRD2) small molecule agonists, cell-based qHTS assay (AID 1963594); further: nearly all actives have a fitted effect of over 35% in size
Procedure, shortened: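 HEK293 cells stably expressing DRD2 were cultured 24 h at 37 C, then given Ro20-1724 (0.1 mM final) and compounds for 10 min at room temperature. NKH477 (200nM) was then added for 30 min. cAMP was read by HTRF.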

[19] = target: D(2) dopamine receptor (Homo sapiens) (UniProt P14416); assay: Dopamine D2 receptor (DRD2) small molecule antagonists, cell-based qHTS assay (AID 1963595; active means well fitted inhibition curve with a large enough effect in the signal ratio in the repeat runs, with a control signal flat; the % refers to the signal ratio)
Procedure, shortened: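 Antagonism was scored as restored cAMP in HEK293-DRD2 cells. These cells were stimulated with 200 nM NKH477 and 12 nM quinpirole for 30 min at room temperature, in the presence of 0.1 mM Ro20-1724.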

[20] = p53 small molecule agonists, cell-based qHTS assay with rat liver microsomes (AID 1963578)
Procedure, shortened: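 p53RE-bla cells, 4,000/well, pre-incubated 5 h, then given compounds plus rat liver microsomes (0.5 mg/mL final) and NADPH (0.5 mg/mL final). Incubation 16 h at 37 C; beta-lactamase reporter read by LiveBLAzer fluorescence after 2 h at room temperature.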

Sequence of KiSS-1 receptor (Homo sapiens) (Q969F8 whole entry, looked up): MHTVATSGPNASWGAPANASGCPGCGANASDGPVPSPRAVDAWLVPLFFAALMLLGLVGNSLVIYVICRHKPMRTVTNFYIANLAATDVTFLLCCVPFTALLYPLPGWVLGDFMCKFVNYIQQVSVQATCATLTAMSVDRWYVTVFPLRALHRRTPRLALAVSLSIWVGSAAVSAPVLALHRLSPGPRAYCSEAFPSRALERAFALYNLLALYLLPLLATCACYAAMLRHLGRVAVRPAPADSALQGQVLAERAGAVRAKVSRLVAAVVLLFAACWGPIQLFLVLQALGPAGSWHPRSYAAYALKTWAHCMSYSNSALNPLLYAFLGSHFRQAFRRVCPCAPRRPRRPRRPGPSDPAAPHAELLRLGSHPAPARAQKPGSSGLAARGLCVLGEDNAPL
Sequence of D(2) dopamine receptor (Homo sapiens) (P14416 whole entry, looked up): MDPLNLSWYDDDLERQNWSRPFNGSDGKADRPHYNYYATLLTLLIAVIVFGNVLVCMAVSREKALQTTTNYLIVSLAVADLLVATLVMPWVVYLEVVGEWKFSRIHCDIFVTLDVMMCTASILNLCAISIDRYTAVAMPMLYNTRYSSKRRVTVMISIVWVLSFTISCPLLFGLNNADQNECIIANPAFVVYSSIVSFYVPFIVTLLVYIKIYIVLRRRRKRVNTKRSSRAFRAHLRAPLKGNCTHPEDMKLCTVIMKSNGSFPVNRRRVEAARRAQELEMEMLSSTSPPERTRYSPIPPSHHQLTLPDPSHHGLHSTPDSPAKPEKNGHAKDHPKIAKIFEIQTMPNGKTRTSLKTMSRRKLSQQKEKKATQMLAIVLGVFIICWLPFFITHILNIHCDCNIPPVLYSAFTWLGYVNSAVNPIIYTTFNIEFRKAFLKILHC
Sequence of 5-hydroxytryptamine receptor 2A (Homo sapiens) (P28223 whole entry, looked up): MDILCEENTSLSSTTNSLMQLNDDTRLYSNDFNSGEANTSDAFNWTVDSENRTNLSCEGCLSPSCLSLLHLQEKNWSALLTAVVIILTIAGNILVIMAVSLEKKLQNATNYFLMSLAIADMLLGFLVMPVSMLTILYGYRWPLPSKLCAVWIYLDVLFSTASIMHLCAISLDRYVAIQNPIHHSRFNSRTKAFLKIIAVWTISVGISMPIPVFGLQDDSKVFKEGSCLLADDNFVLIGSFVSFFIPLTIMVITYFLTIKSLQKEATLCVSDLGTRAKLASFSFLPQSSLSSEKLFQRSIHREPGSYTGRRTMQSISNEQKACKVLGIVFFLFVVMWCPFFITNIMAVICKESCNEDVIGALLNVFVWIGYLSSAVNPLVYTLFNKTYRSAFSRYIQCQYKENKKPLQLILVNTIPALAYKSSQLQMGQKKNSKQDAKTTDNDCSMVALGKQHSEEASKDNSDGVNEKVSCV
Sequence of Beta-2 adrenergic receptor (Homo sapiens) (P07550 whole entry, looked up): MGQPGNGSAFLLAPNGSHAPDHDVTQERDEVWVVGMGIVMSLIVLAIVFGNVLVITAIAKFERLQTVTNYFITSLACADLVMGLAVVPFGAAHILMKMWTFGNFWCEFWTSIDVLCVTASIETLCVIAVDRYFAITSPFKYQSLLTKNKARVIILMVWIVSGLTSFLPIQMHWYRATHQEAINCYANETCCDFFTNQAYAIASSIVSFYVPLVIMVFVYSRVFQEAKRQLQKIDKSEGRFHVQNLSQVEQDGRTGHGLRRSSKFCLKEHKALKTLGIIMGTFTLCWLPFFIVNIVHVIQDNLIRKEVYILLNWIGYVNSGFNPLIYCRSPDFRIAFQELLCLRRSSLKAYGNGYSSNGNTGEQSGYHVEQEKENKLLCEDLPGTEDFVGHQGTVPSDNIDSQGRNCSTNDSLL
Sequence of Gonadotropin-releasing hormone receptor (Homo sapiens) (P30968 whole entry, looked up): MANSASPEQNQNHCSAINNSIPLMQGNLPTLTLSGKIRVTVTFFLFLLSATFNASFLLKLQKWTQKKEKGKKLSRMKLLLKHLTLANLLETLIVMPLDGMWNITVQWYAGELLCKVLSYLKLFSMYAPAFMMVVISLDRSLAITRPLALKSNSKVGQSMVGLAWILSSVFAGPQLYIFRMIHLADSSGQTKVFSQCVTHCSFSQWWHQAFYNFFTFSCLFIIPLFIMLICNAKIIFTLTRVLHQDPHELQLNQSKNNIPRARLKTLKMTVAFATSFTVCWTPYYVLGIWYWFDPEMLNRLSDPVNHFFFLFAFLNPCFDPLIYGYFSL
Sequence of Muscarinic acetylcholine receptor M1 (Homo sapiens) (P11229 whole entry, looked up): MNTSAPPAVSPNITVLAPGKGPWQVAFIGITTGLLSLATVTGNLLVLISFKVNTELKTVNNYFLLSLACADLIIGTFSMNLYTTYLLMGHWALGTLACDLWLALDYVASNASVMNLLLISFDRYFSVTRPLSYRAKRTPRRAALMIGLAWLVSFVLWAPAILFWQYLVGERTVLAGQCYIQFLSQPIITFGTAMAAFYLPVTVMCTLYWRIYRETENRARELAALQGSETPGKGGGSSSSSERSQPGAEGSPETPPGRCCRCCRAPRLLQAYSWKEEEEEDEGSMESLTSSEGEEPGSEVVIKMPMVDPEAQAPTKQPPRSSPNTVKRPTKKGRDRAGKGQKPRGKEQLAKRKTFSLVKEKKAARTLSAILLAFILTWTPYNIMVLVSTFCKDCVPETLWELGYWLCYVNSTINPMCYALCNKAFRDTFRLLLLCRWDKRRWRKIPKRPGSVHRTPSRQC

SMILES | Potency [1] | Potency [2] | Potency [3] | Potency [4] | Potency [5] | Potency [6] | Potency [7] | Potency [8] | Potency [9] | Potency [10] | Potency [11] | Potency [12] | Potency [13] | Potency [14] | Potency [15] | Potency [16] | Potency [17] | Potency [18] | Potency [19] | Potency [20]
Cc1cc(C)c(C)c(O)c1 | inactive | inactive | inactive | inactive | inactive | inactive | inactive | inactive | inactive | inactive | inactive | inactive | inactive | inactive | inactive | inactive | inactive | inactive | inactive | 
NC(=O)CCCCC(N)=O | inactive | inactive | inactive | inactive | inactive | inactive |  | inactive | inactive | inactive | inactive | inactive | inactive | inactive | inactive | inactive |  | inactive | inactive | inactive
CC[C@]1(O)C[C@@H]2CN(CCc3c([nH]c4ccccc34)[C@@](C(=O)OC)(c3cc4c(cc3OC)N(C)[C@H]3[C@@](O)(C(=O)OC)[C@H](OC(C)=O)[C@]5(CC)C=CCN6CC[C@]43[C@@H]65)C2)C1 | inactive | 211 nM (active) and 596 nM (active) | inactive | inactive | inactive | inactive |  |  |  |  |  |  |  |  |  | inactive | inactive | inactive | inactive | inactive
O=C1CC(c2ccc(Cl)cc2)CC(=O)N1 | inactive | inactive | inactive | inactive | inactive | inactive | inactive |  | inactive | inactive | inactive | inactive | inactive | inactive | inactive |  | inactive | inactive | inactive | inactive
CC(N)CN (configuration not stated) | inactive | inactive | inactive | inactive | inactive | inactive | inactive | inactive | inactive | inactive | inactive | inactive | inactive | inactive | inactive | inactive | inactive | inactive | inactive | 
COc1nc(N)nc2nc[nH]c12 | inactive | inactive | inactive | inactive | inactive | inactive | inactive | inactive | inactive | inactive | inactive | inactive | inactive | inactive | inactive | inactive | inactive | inactive | inactive | 
CC(=O)c1ccc2c(c1)CCCC2 | inactive | inactive | inactive | inactive | inactive | inactive | inactive | inactive |  | inactive | inactive | inactive | inactive | inactive | inactive | inactive | inactive | inactive |  | inactive

— PubChem BioAssay (Tox21)
